The values that follow come from PubChem BioAssay AID1345085 (National Center for Advancing Translational Sciences (NCATS), 2018).

Results filed as inconclusive are left out. A number with no mark means an inactive call. The source made the active and inactive calls. Calls follow the shape of the dose curve; as a rule, active = well fitted cell-killing curve with a large enough effect; inconclusive = small, poorly fitted or top-dose-only effect, or effect the other way; inactive = no such curve, though single readings can be large or run the other way.
% is scaled to controls: 0 for no effect and ±100 for the full control effect; potency is read from the fitted curve at half-maximal effect.

In the assay the test system is HeLa. Nature of the assay: Confirmatory qHTS for gynecologic anti-cancer compounds from libraries of approved drugs and bioactive compounds. Also: nearly all actives have a fitted effect of over 55% in size. To be noted: gynecologic cancer cell panel viability, ATPlite luminescence, 48 h; series mostly up to 57.6 µM; activity change, negative = viability loss: at the top concentration. In a few lines:
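ATP-based luminescent viability (ATPlite) after 48 h drug treatment at 37 °C, 5% CO2, across 57.5 uM–0.977 nM in 1:3 steps. Cells seeded at 1,000 per well 16 h beforehand; IC50 values computed, HEK 293T as selectivity control.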
For orientation: qHTS replaces the single test concentration by a dilution series.
On to `Cc1csc(NC(=O)c2sc3nc4c(c(C(F)(F)F)c3c2N)CCC4)n1`, for which the Potency is 1.93 µM (active).

On to `CCCCc1nc2cc(/C=C/C(=O)NO)ccc2n1CCN(CC)CC`, for which the Potency is 1.72 µM (active).

With `Nc1ccccc1NC(=O)c1ccc(CNC(=O)OCc2cccnc2)cc1`, the Potency was 4.32 µM (active).

On to `CC[C@H](CC#N)OC(=O)N[C@@H](C)c1cccc(NC(=O)Nc2ccc(-c3cnco3)c(OC)c2)c1`, for which the Potency was 8.63 µM (active).

In the case of `CNc1nccc(-c2cccnc2Oc2cc(C(=O)Nc3cccc(C(F)(F)F)c3)ccc2C)n1`, the Potency is 15.3 µM (active).

Regarding `Cc1ccc(C(=O)Nc2ccc(CN3CCN(C)CC3)c(C(F)(F)F)c2)cc1C#Cc1cnc2cccnn12`, the Potency is 1.72 µM (active).

As for `CC(=O)Nc1cccc(-n2c(=O)n(C3CC3)c(=O)c3c(Nc4ccc(I)cc4F)n(C)c(=O)c(C)c32)c1`, the “activity change, negative = viability loss” value is -19.4%.

For `CC(=O)c1cnc2ccc(-c3cc(Cl)c(O)c(Cl)c3)nc2c1NC1CCC(CN(C)C)CC1` (stereo not drawn), the Potency is 0.0993 µM (active).

As for `CC(C)C[C@H](NC(=O)[C@H](CCc1ccccc1)NC(=O)CN1CCOCC1)C(=O)N[C@@H](Cc1ccccc1)C(=O)N[C@@H](CC(C)C)C(=O)[C@@]1(C)CO1`, the Potency is 10.9 µM (active).

Take `CC(C)Oc1ccc2c(=O)c(-c3ccccc3)coc2c1`: the Potency is 21.7 µM (active).

Regarding `COCCOc1ccc2c(c1)ncn2-c1ccc2cccc(N3CCC(N)CC3)c2n1`, the Potency is 12.2 µM (active).

For `Cn1cc(-c2[nH]c3cc(NC(=O)[C@H](N)C4CCCCC4)cc4c3c2C=NNC4=O)cn1`, the Potency was 1.72 µM (active).

Consider `Cc1cc(C(=O)N2CCN(c3cccc(Cl)c3)CC2)n(-c2ccccc2)n1`, for which the Potency was 2.17 µM (active).
